# In the supplement of paper PMC4466140:
# B1: unnamed (peptide)
# chain: NNQRRKPLLLNIGDH
# B2: unnamed (peptide)
# chain: QLLNPNRRAPRRPLS
# What was measured:
# Test in all cases: SPOT peptide array binding signal intensity (averaged, normalized) (arbitrary units (background-subtracted, floor 0; scale differs between SH3 domains)); higher = stronger binding of the SH3 domain to the peptide
# AgAbp1 = molecular target: AgAbp1
# Procedure, shortened: (§1)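 Binding signal is given in arbitrary units that differ between domains and is the normalized, background-subtracted spot intensity averaged across replicates. Each GST-SH3 fusion from one of four yeast species was made in E. coli BL21(DE3), purified on glutathione Sepharose and incubated at 10 μg/ml overnight at 4°C on cellulose-bound synthetic 15-mer peptides in which cysteines were replaced by serines. Detection used anti-GST antibody, an HRP anti-mouse secondary and luminol, followed by imaging and Genespotter quantification.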
# AgBbc1 = molecular target: AgBbc1
# Procedure, shortened: as §1
# AgBem1-D1 = molecular target: AgBem1-D1
# Procedure, shortened: as §1
# AgBzz1-D1 = molecular target: AgBzz1-D1
# Procedure, shortened: as §1
# AgBzz1-D2 = molecular target: AgBzz1-D2
# Procedure, shortened: as §1
# AgCyk3 = molecular target: AgCyk3
# Procedure, shortened: as §1
# AgFus1 = molecular target: AgFus1
# Procedure, shortened: as §1
# AgHof1 = molecular target: AgHof1
# Procedure, shortened: as §1
# AgHse1 = molecular target: AgHse1
# Procedure, shortened: as §1
# AgLsb1 = molecular target: AgLsb1
# Procedure, shortened: as §1
# AgLsb4 = molecular target: AgLsb4
# Procedure, shortened: as §1
# AgMyo5 = molecular target: AgMyo5
# Procedure, shortened: as §1
# AgNbp2 = molecular target: AgNbp2
# Procedure, shortened: as §1
# AgRvs167 = molecular target: AgRvs167
# Procedure, shortened: as §1
# AgSho1 = molecular target: AgSho1
# Procedure, shortened: as §1
# AgSla1-D1-D2 = molecular target: AgSla1-D1-D2
# Procedure, shortened: as §1
# AgSla1-D3 = molecular target: AgSla1-D3
# Procedure, shortened: as §1
# CaAbp1-D1 = molecular target: CaAbp1-D1
# Procedure, shortened: as §1
# CaAbp1-D2 = molecular target: CaAbp1-D2
# Procedure, shortened: as §1
# CaBbc1 = molecular target: CaBbc1
# Procedure, shortened: as §1
# CaBem1-D1 = molecular target: CaBem1-D1
# Procedure, shortened: as §1
# CaBzz1-D1 = molecular target: CaBzz1-D1
# Procedure, shortened: as §1
# CaBzz1-D2 = molecular target: CaBzz1-D2
# Procedure, shortened: as §1
# CaCyk3 = molecular target: CaCyk3
# Procedure, shortened: as §1
# CaFus1 = molecular target: CaFus1
# Procedure, shortened: as §1
# CaHof1 = molecular target: CaHof1
# Procedure, shortened: as §1
# CaHse1 = molecular target: CaHse1
# Procedure, shortened: as §1
# CaLsb1 = molecular target: CaLsb1
# Procedure, shortened: as §1
# CaLsb4 = molecular target: CaLsb4
# Procedure, shortened: as §1
# CaMyo5 = molecular target: CaMyo5
# Procedure, shortened: as §1
# CaNbp2 = molecular target: CaNbp2
# Procedure, shortened: as §1
# CaRvs167 = molecular target: CaRvs167
# Procedure, shortened: as §1
# CaRvs167-3 = molecular target: CaRvs167-3
# Procedure, shortened: as §1
# CaSho1 = molecular target: CaSho1
# Procedure, shortened: as §1
# CaSla1-D1-D2 = molecular target: CaSla1-D1-D2
# Procedure, shortened: as §1
# CaSla1-D3 = molecular target: CaSla1-D3
# Procedure, shortened: as §1
# ScAbp1 = molecular target: ScAbp1
# Procedure, shortened: as §1
# ScBbc1 = molecular target: ScBbc1
# Procedure, shortened: as §1
# ScBem1-D1 = molecular target: ScBem1-D1
# Procedure, shortened: as §1
# ScBzz1-D1 = molecular target: ScBzz1-D1
# Procedure, shortened: as §1
# ScBzz1-D2 = molecular target: ScBzz1-D2
# Procedure, shortened: as §1
# ScCyk3 = molecular target: ScCyk3
# Procedure, shortened: as §1
# ScFus1 = molecular target: ScFus1
# Procedure, shortened: as §1
# ScHof1 = molecular target: ScHof1
# Procedure, shortened: as §1
# ScHse1 = molecular target: ScHse1
# Procedure, shortened: as §1
# ScLsb1 = molecular target: ScLsb1
# Procedure, shortened: as §1
# ScLsb2 = molecular target: ScLsb2
# Procedure, shortened: as §1
# ScLsb3 = molecular target: ScLsb3
# Procedure, shortened: as §1
# ScLsb4 = molecular target: ScLsb4
# Procedure, shortened: as §1
# ScMyo3 = molecular target: ScMyo3
# Procedure, shortened: as §1
# ScMyo5 = molecular target: ScMyo5
# Procedure, shortened: as §1
# ScNbp2 = molecular target: ScNbp2
# Procedure, shortened: as §1
# ScPex13 = molecular target: ScPex13
# Procedure, shortened: as §1
# ScRvs167 = molecular target: ScRvs167
# Procedure, shortened: as §1
# ScSho1 = molecular target: ScSho1
# Procedure, shortened: as §1
# ScSla1-D1-D2 = molecular target: ScSla1-D1-D2
# Procedure, shortened: as §1
# ScSla1-D3 = molecular target: ScSla1-D3
# Procedure, shortened: as §1
# SpAbp1-D1 = molecular target: SpAbp1-D1
# Procedure, shortened: as §1
# SpBbc1 = molecular target: SpBbc1
# Procedure, shortened: as §1
# SpBzz1-D1 = molecular target: SpBzz1-D1
# Procedure, shortened: as §1
# SpBzz1-D2 = molecular target: SpBzz1-D2
# Procedure, shortened: as §1
# SpCyk3 = molecular target: SpCyk3
# Procedure, shortened: as §1
# SpHof1 = molecular target: SpHof1
# Procedure, shortened: as §1
# SpHof1-2 = molecular target: SpHof1-2
# Procedure, shortened: as §1
# SpHof1-3 = molecular target: SpHof1-3
# Procedure, shortened: as §1
# SpHse1 = molecular target: SpHse1
# Procedure, shortened: as §1
# SpLsb1 = molecular target: SpLsb1
# Procedure, shortened: as §1
# SpLsb4 = molecular target: SpLsb4
# Procedure, shortened: as §1
# SpMyo1 = molecular target: SpMyo1
# Procedure, shortened: as §1
# SpNbp2 = molecular target: SpNbp2
# Procedure, shortened: as §1
# SpPex13 = molecular target: SpPex13
# Procedure, shortened: as §1
# SpRvs167 = molecular target: SpRvs167
# Procedure, shortened: as §1
# SpSla1-D1-D2 = molecular target: SpSla1-D1-D2
# Procedure, shortened: as §1
# SpSla1-D3 = molecular target: SpSla1-D3
# Procedure, shortened: as §1
binder,measurement,setting,value
B1,SPOT peptide array binding signal intensity,AgAbp1,108
same,SPOT peptide array binding signal intensity,AgBbc1,≤ 0
same,SPOT peptide array binding signal intensity,AgBem1-D1,≤ 0
same,SPOT peptide array binding signal intensity,AgBzz1-D1,≤ 0
same,SPOT peptide array binding signal intensity,AgBzz1-D2,54
same,SPOT peptide array binding signal intensity,AgCyk3,0.5
same,SPOT peptide array binding signal intensity,AgFus1,305
same,SPOT peptide array binding signal intensity,AgHof1,6
same,SPOT peptide array binding signal intensity,AgHse1,1660
same,SPOT peptide array binding signal intensity,AgLsb1,≤ 0
same,SPOT peptide array binding signal intensity,AgLsb4,≤ 0
same,SPOT peptide array binding signal intensity,AgMyo5,1
same,SPOT peptide array binding signal intensity,AgNbp2,68.5
same,SPOT peptide array binding signal intensity,AgRvs167,5.67
same,SPOT peptide array binding signal intensity,AgSho1,24.5
same,SPOT peptide array binding signal intensity,AgSla1-D1-D2,175
same,SPOT peptide array binding signal intensity,AgSla1-D3,5.5
same,SPOT peptide array binding signal intensity,CaAbp1-D1,330
same,SPOT peptide array binding signal intensity,CaAbp1-D2,458
same,SPOT peptide array binding signal intensity,CaBbc1,≤ 0
same,SPOT peptide array binding signal intensity,CaBem1-D1,≤ 0
same,SPOT peptide array binding signal intensity,CaBzz1-D1,≤ 0
same,SPOT peptide array binding signal intensity,CaBzz1-D2,≤ 0
same,SPOT peptide array binding signal intensity,CaCyk3,1.5
same,SPOT peptide array binding signal intensity,CaFus1,1030
same,SPOT peptide array binding signal intensity,CaHof1,≤ 0
same,SPOT peptide array binding signal intensity,CaHse1,21
same,SPOT peptide array binding signal intensity,CaLsb1,0.5
same,SPOT peptide array binding signal intensity,CaLsb4,≤ 0
same,SPOT peptide array binding signal intensity,CaMyo5,≤ 0
same,SPOT peptide array binding signal intensity,CaNbp2,528
same,SPOT peptide array binding signal intensity,CaRvs167,12
same,SPOT peptide array binding signal intensity,CaRvs167-3,35.8
same,SPOT peptide array binding signal intensity,CaSho1,420
same,SPOT peptide array binding signal intensity,CaSla1-D1-D2,≤ 0
same,SPOT peptide array binding signal intensity,CaSla1-D3,2.25
same,SPOT peptide array binding signal intensity,ScAbp1,442
same,SPOT peptide array binding signal intensity,ScBbc1,≤ 0
same,SPOT peptide array binding signal intensity,ScBem1-D1,3
same,SPOT peptide array binding signal intensity,ScBzz1-D1,16.5
same,SPOT peptide array binding signal intensity,ScBzz1-D2,≤ 0
same,SPOT peptide array binding signal intensity,ScCyk3,33
same,SPOT peptide array binding signal intensity,ScFus1,272
same,SPOT peptide array binding signal intensity,ScHof1,0.5
same,SPOT peptide array binding signal intensity,ScHse1,1820
same,SPOT peptide array binding signal intensity,ScLsb1,≤ 0
same,SPOT peptide array binding signal intensity,ScLsb2,≤ 0
same,SPOT peptide array binding signal intensity,ScLsb3,68
same,SPOT peptide array binding signal intensity,ScLsb4,≤ 0
same,SPOT peptide array binding signal intensity,ScMyo3,≤ 0
same,SPOT peptide array binding signal intensity,ScMyo5,≤ 0
same,SPOT peptide array binding signal intensity,ScNbp2,112
same,SPOT peptide array binding signal intensity,ScPex13,≤ 0
same,SPOT peptide array binding signal intensity,ScRvs167,4.33
same,SPOT peptide array binding signal intensity,ScSho1,676
same,SPOT peptide array binding signal intensity,ScSla1-D1-D2,37
same,SPOT peptide array binding signal intensity,ScSla1-D3,≤ 0
same,SPOT peptide array binding signal intensity,SpAbp1-D1,384
same,SPOT peptide array binding signal intensity,SpBbc1,0.5
same,SPOT peptide array binding signal intensity,SpBzz1-D1,136
same,SPOT peptide array binding signal intensity,SpBzz1-D2,≤ 0
same,SPOT peptide array binding signal intensity,SpCyk3,≤ 0
same,SPOT peptide array binding signal intensity,SpHof1,93.2
same,SPOT peptide array binding signal intensity,SpHof1-2,2.5
same,SPOT peptide array binding signal intensity,SpHof1-3,892
same,SPOT peptide array binding signal intensity,SpHse1,1730
same,SPOT peptide array binding signal intensity,SpLsb1,≤ 0
same,SPOT peptide array binding signal intensity,SpLsb4,≤ 0
same,SPOT peptide array binding signal intensity,SpMyo1,≤ 0
same,SPOT peptide array binding signal intensity,SpNbp2,133
same,SPOT peptide array binding signal intensity,SpPex13,≤ 0
same,SPOT peptide array binding signal intensity,SpRvs167,≤ 0
same,SPOT peptide array binding signal intensity,SpSla1-D1-D2,≤ 0
same,SPOT peptide array binding signal intensity,SpSla1-D3,≤ 0
B2,SPOT peptide array binding signal intensity,AgAbp1,104
same,SPOT peptide array binding signal intensity,AgBbc1,451
same,SPOT peptide array binding signal intensity,AgBem1-D1,328
same,SPOT peptide array binding signal intensity,AgBzz1-D1,59
same,SPOT peptide array binding signal intensity,AgBzz1-D2,45
same,SPOT peptide array binding signal intensity,AgCyk3,2
same,SPOT peptide array binding signal intensity,AgFus1,158
same,SPOT peptide array binding signal intensity,AgHof1,89.8
same,SPOT peptide array binding signal intensity,AgHse1,144
same,SPOT peptide array binding signal intensity,AgLsb1,9.25
same,SPOT peptide array binding signal intensity,AgLsb4,25
same,SPOT peptide array binding signal intensity,AgMyo5,60.5
same,SPOT peptide array binding signal intensity,AgNbp2,4130
same,SPOT peptide array binding signal intensity,AgRvs167,2.83
same,SPOT peptide array binding signal intensity,AgSho1,7
same,SPOT peptide array binding signal intensity,AgSla1-D1-D2,33
same,SPOT peptide array binding signal intensity,AgSla1-D3,4
same,SPOT peptide array binding signal intensity,CaAbp1-D1,608
same,SPOT peptide array binding signal intensity,CaAbp1-D2,495
same,SPOT peptide array binding signal intensity,CaBbc1,1450
same,SPOT peptide array binding signal intensity,CaBem1-D1,122
same,SPOT peptide array binding signal intensity,CaBzz1-D1,220
same,SPOT peptide array binding signal intensity,CaBzz1-D2,135
same,SPOT peptide array binding signal intensity,CaCyk3,161
same,SPOT peptide array binding signal intensity,CaFus1,270
same,SPOT peptide array binding signal intensity,CaHof1,0.25
same,SPOT peptide array binding signal intensity,CaHse1,13.5
same,SPOT peptide array binding signal intensity,CaLsb1,0.25
same,SPOT peptide array binding signal intensity,CaLsb4,95.5
same,SPOT peptide array binding signal intensity,CaMyo5,6.75
